From PubChem BioAssay (NCATS)
Inconclusive results are not listed. Calls of active or inactive are those of the source. The call rests on the fitted dose curve; in most records, active means well fitted curve in the direction sought with a large enough effect; inconclusive means small, poorly fitted or top-dose-only effect, or another doubt; inactive means no such curve, though single readings can be large; an effect the other way counts as inactive or inconclusive.

Assays:
[1] = target: DNA dC->dU-editing enzyme APOBEC-3G (Homo sapiens) (UniProt Q9HC16); assay: qHTS for inhibitors of Vif-A3G interactions: Validation (AID 588379)
Summary of the method: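 Yellow fluorescence (Ex 488, Em 500-530) of Vif-coexpressing HeLa A3G-eYFP cells, scanned by Acumen cytometer, reports blocked A3G degradation. Cells plated at 700/well overnight at 37 deg C before compound addition, then a further overnight compound incubation at 37 deg C.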

[2] = MultiTox-Fluor Cytotoxicity Assay - LYMP1-001 - Dead Cells (AID 946); further: potency means the concentration at half of the fitted maximal effect
Summary of the method: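 LYMP1-001 lymphoblastoid cells (2500/well) treated 16 h at 37 C. Dead-cell protease cleavage of bis-AAF-R110 read at Ex/Em 485/520. Normalized to DMSO and 15 uM tetraoctylammonium bromide; AC50 from Hill fits.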

[3] = MultiTox-Fluor Cytotoxicity Assay - LYMP1-001 - Live Cells (AID 947); further: potency means the concentration at half of the fitted maximal effect
[4] = Cell Viability - LYMP1-003 - Assay at 24 hr (AID 963); further: potency means the concentration at half of the fitted maximal effect
Summary of the method: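 Concentration-response qHTS: ATP loss measured by CellTiter-Glo luminescence after 24 h compound exposure at 37 C. Cells were LYMP1-003 human lymphoblastoid, 2500 per well. AC50 derived via standard Hill equation modeling.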

[5] = Cell Viability - LYMP2-015 (AID 971); further: potency means the concentration at half of the fitted maximal effect; nearly all actives have a fitted effect of over 55% in size
Summary of the method: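 Cytotoxicity readout: decrease in intracellular ATP (CellTiter-Glo luminescence) in 2500 LYMP2-015 lymphoblastoid cells/well after 24 h compound exposure at 37 C. Concentration-response data fitted with the standard Hill equation to give AC50.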

[6] = Cell Viability - LYMP2-017 (AID 972); further: potency means the concentration at half of the fitted maximal effect; nearly all actives have a fitted effect of over 55% in size
Summary of the method: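 CellTiter-Glo luminescence (cellular ATP, 30 min RT) measured cytotoxicity after 24 hr compound treatment at 37 C. Cells were a human lymphoblastoid line, LYMP2-017, plated at 2500/well and incubated 5 hr first; concentration-response fitted with Hill equation for AC50.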

[7] = Cell Viability - LYMP2-019 (AID 973); further: potency means the concentration at half of the fitted maximal effect; nearly all actives have a fitted effect of over 55% in size
Summary of the method: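 AC50 values come from Hill-equation fits of luminescent intracellular ATP (CellTiter-Glo, 30 min, room temperature) following 24 h compound exposure at 37 C. Cells: LYMP2-019 lymphoblastoid line, 2500 per well, in complete culture medium.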

[8] = Cell Viability - LYMP2-021 (AID 974); further: potency means the concentration at half of the fitted maximal effect; nearly all actives have a fitted effect of over 55% in size
Summary of the method: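 AC50 values come from Hill-equation fits to CellTiter-Glo luminescence (ATP content), read after 24 hour compound exposure at 37 C of 2500 LYMP2-021 lymphoblastoid cells/well; tetraoctylammonium bromide as positive control.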

[9] = Cell Viability - LYMP2-023 (AID 975)
Summary of the method: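 Intracellular ATP, read by CellTiter-Glo luminescence, reports viability after 24 hr compound exposure at 37 C. 2500 lymphoblastoid cells/well (LYMP2-023) seeded 5 hr beforehand; Hill fits give AC50; positive control tetraoctylammonium bromide.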

[10] = Cell Viability - LYMP2-006 (AID 978); further: potency means the concentration at half of the fitted maximal effect; nearly all actives have a fitted effect of over 60% in size
Summary of the method: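 In this cytotoxicity screen, the human lymphoblastoid line grew in complete medium with test compounds for 24 hr at 37 C. Cellular ATP served as the viability signal.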

[11] = Cell Viability - LYMP2-007 (AID 979);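 further: potency means the concentration at half of the fitted maximal effect; cells exposed to compound for 24 h before reading; nearly all actives have a fitted effect of over 60% in size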
Summary of the method: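 AC50 values come from Hill-equation fits of luminescent intracellular ATP (CellTiter-Glo, 30 min, room temperature) following 24 h compound exposure at 37 C. Cells: LYMP2-007 lymphoblastoid line, 2500 per well, in complete culture medium.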

[12] = Cell Viability - LYMP2-008 (AID 980); further: potency means the concentration at half of the fitted maximal effect; nearly all actives have a fitted effect of over 60% in size
Summary of the method: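 Cytotoxicity determined from ATP-dependent luciferase luminescence (CellTiter-Glo) following 24 h compound exposure of human lymphoblastoid LYMP2-008 cells at 37 C. Concentration-response data fitted to the Hill equation to give AC50.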

[13] = Cell Viability - LYMP2-010 (AID 981)
Summary of the method: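 CellTiter-Glo ATP luminescence measured cytotoxicity after 24 h compound exposure at 37 C. LYMP2-010 cells were seeded at 2500/well, with tetraoctylammonium bromide as control; concentration-response curves gave AC50 values by the Hill equation.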

[14] = Cell Viability - LYMP2-012 (AID 982)
[15] = Cell Viability - LYMP2-014 (AID 983); further: potency means the concentration at half of the fitted maximal effect; nearly all actives have a fitted effect of over 50% in size
Summary of the method: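 Intracellular ATP loss, read by luciferase luminescence, measures acute cytotoxicity after 24 h compound exposure of lymphoblastoid LYMP2-014 cells (2500/well, 37 C). Concentration-response data fitted to the Hill equation for AC50.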

[16] = Cell Viability - LYMP2-016 (AID 984)
Summary of the method: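 Concentration-dependent ATP depletion measured in LYMP2-016 lymphoblastoid cells, 24 h, 37 C; luciferase-based luminescent detection; Hill-equation AC50.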

[17] = Cell Viability - LYMP2-020 (AID 986)
Summary of the method: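 Cytotoxicity in qHTS format: luminescent ATP readout from CellTiter-Glo after 24 h compound exposure at 37 C in complete medium. LYMP2-020 lymphoblastoid cells were seeded at 2500/well; concentration-response data fitted to the Hill equation for AC50.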

[18] = Cell Viability - LYMP2-024 (AID 988); further: potency means the concentration at half of the fitted maximal effect; nearly all actives have a fitted effect of over 60% in size
Summary of the method: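 Cytotoxicity was taken as a decrease in ATP (CellTiter-Glo luminescence) after 24 hr compound exposure at 37 C of LYMP2-024 lymphoblastoid cells, 2500 cells/well. Concentration-response data were fitted to the Hill equation to give AC50.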

[19] = Cell Viability - LYMP2-026 (AID 989); further: potency means the concentration at half of the fitted maximal effect; nearly all actives have a fitted effect of over 50% in size
Summary of the method: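 Cytotoxicity read as ATP-dependent luminescence (CellTiter-Glo, 30 min room temperature) after 24 h compound treatment at 37 C. LYMP2-026 lymphoblastoid line seeded at 2500 cells/well; AC50 derived by standard Hill equation.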

[20] = target: Nuclear receptor ROR-gamma (Homo sapiens) (UniProt P51449); assay: qHTS assay for small molecule antagonists of the retinoid-related orphan receptor gamma (ROR-gamma) signaling pathway (AID 651802)
Summary of the method: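 Luminescence (One-Glo, 30 min RT) measured 16 h after compound addition and doxycycline induction at 37C. Reporter: RORE-luciferase under TET-inducible ROR-gamma in CHO cells.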

Measured: Potency

Chain of Nuclear receptor ROR-gamma (Homo sapiens) (P51449 whole entry, looked up): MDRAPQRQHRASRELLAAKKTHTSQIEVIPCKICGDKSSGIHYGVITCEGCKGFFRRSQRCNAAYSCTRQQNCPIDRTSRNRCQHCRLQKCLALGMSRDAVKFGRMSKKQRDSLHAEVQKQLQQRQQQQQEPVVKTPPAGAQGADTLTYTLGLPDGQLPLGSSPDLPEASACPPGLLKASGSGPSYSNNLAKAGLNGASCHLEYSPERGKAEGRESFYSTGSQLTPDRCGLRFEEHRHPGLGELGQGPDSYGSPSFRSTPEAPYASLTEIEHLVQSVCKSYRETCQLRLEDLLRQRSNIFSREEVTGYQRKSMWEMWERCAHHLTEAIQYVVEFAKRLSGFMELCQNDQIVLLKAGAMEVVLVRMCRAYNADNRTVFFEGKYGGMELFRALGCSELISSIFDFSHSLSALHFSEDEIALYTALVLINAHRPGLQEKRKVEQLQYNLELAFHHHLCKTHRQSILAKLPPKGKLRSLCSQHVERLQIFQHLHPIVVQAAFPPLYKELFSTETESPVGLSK
Chain of DNA dC->dU-editing enzyme APOBEC-3G (Homo sapiens) (Q9HC16 whole entry, looked up): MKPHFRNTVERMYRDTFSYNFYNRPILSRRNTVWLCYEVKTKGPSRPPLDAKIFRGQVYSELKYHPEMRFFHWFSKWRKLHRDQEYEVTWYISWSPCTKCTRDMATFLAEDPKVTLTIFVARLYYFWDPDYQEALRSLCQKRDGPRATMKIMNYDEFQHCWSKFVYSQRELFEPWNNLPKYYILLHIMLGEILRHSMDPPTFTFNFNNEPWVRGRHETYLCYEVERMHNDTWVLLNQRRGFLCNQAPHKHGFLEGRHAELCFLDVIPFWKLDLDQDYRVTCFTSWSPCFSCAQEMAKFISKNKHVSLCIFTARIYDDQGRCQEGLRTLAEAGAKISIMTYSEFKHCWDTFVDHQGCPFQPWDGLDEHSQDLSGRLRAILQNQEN

CN1Cc2c(ccc3c2OCO3)C2C(O)Cc3cc4c(cc3C21)OCO4 (stereo not given)
inactive: [1]

CN1C[C@@H](CO)C=C2c3cccc4[nH]cc(c34)CC21 (stereo not given in full)
inactive: [1]

O=Nc1ccc(Nc2ccccc2)cc1
active: [2] 5.01 µM | [3] 7.94 µM | [4] 10 µM | [5] 3.98 µM | [6] 6.31 µM | [7] 3.98 µM | [8] 5.01 µM | [9] 6.31 µM | [10] 7.94 µM | [11] 5.01 µM | [12] 7.94 µM | [13] 5.01 µM | [14] 7.94 µM | [15] 6.31 µM | [16] 6.31 µM | [17] 5.01 µM | [18] 2.51 µM | [19] 6.31 µM | [20] 7.5 µM

c1cc(OCC2CO2)cc(OCC2CO2)c1 (stereo not given)
active: [5] 39.8 µM | [6] 39.8 µM | [7] 39.8 µM | [8] 39.8 µM | [9] 50.1 µM | [10] 39.8 µM | [11] 39.8 µM | [12] 39.8 µM | [13] 31.6 µM | [14] 31.6 µM | [15] 39.8 µM | [16] 25.1 µM | [17] 39.8 µM | [18] 39.8 µM | [19] 39.8 µM

C=CC(=O)OCC(CO)(COC(=O)C=C)COC(=O)C=C
active: [2] 7.94 µM | [3] 6.31 µM | [4] 6.31 µM | [5] 5.01 µM | [6] 5.01 µM | [7] 3.98 µM | [8] 3.98 µM | [9] 6.31 µM | [10] 5.01 µM | [11] 5.01 µM | [12] 5.01 µM | [13] 3.98 µM | [14] 3.98 µM | [15] 5.01 µM | [16] 5.01 µM | [17] 3.98 µM | [18] 3.16 µM | [19] 6.31 µM | [20] 4.22 µM
